GRK2 aptamer HTS: human GRK2 inhibition via aptamer displacement; P25098; bead flow cytometry, FAM-aptamer displacement from GRK2; inhibition of aptamer binding, % at 10 µM; hit rate 0.59% among 330,000; AID 488847;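 active = inhibition of aptamer binding above 40%, roughly 3 SD of noise, on plates passing a quality check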;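 also: median bead fluorescence of bound FAM aptamer so fluorescent compounds give negative values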
Neddyl block: cullin neddylation inhibition; hit rate 0.58% among 360,000; P61081+Q13564; TR-FRET cullin neddylation, biochemical; inhibition, % at 25 µM; in the data active = inhibition above about 36%
HDAC3 inhib: inhibitors of human histone deacetylase 3; O15379; inhibition, % at 8.3 µM; recombinant HDAC3, fluorogenic peptide/trypsin coupled, fluorescence; hit rate 0.15% among 320,000; in the data active = inhibition above about 26%, passing the limit was not always enough
Target sequence (O15379 whole entry, looked up): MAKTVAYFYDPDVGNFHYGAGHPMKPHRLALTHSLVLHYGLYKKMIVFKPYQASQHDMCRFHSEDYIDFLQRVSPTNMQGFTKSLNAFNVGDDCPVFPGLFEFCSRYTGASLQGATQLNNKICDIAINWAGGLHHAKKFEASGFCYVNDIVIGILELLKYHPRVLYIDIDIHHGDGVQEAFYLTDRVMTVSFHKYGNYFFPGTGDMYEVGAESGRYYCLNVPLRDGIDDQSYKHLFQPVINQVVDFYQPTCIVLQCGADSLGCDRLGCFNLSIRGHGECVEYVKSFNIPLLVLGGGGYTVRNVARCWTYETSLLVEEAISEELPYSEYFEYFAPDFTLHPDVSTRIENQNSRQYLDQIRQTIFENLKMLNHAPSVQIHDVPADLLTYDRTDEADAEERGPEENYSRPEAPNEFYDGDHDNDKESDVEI
Cardio protect: myocardial damage modulation in H9c2 cells; H9c2 cardiomyocytes, H2O2 injury protection, ATPLite, 2 h; protection from H2O2 cell death, % at 20 µM; hit rate 0.63% among 360,000;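 active = compounds giving at least 50% protection of heart cells from peroxide-induced death in the single-dose screen, raw or plate-pattern-corrected value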
GRK2 inh confirm: confirmation of human GRK2 inhibitors displacing RNA aptamer | shares compounds with GRK2 aptamer HTS | bead-bound GRK2, FAM-aptamer displacement, flow cytometry | aptamer displacement, % at 10 µM | hit rate 4% among 2,000;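 active = aptamer displacement above 40%, near three times the noise of non-fluorescent compounds, on plates passing quality checks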;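 also: negative values mostly reflect intrinsic compound fluorescence rather than true enhancement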
FAM quench CP1: aptamer fluorescence quenching in GRK2 counter-screen. shares compounds with GRK2 aptamer HTS. Carboxyfluorescein RNA aptamer on beads, flow cytometry quenching; hits give low values. fluorescence response (% of DMSO), % at 10 µM. 2,000 tested, under 10 active;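 active = compounds that quench the bead-bound fluorescent RNA probe, cutting fluorescence to under half of the solvent control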;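 also: counterscreen run without GRK2 so only probe quenching by compound is measured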
GRK2 CP2: confirmation of human GRK2 inhibitors binding RNA aptamer site | shares compounds with GRK2 aptamer HTS | bead-bound GRK2, FAM-aptamer displacement, flow cytometry | inhibition of aptamer binding, % at 10 µM | 360 tested, under 10 active;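 active = inhibition of aptamer binding above 40%, about triple the noise seen with nonglowing compounds, on plates passing quality control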;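 also: negative values mostly come from compounds that fluoresce themselves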
FAM quench CP2: aptamer fluorescence quenching in GRK2 counter-screen. 360 tested, under 10 active. shares compounds with GRK2 aptamer HTS. fluorescence response vs DMSO, % at 10 µM. carboxyfluorescein RNA aptamer beads, flow cytometry quenching; hits give low values;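 active = response vs DMSO under 50%, meaning signal dropped by over half, treated as fluorescence quencher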;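 also: labelled aptamer on streptavidin beads without GRK2 as a quench counter-screen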
Neddyl inh conf: cullin neddylation inhibition, confirmation. hit rate 13% among 1,800. TR-FRET cullin neddylation biochemical assay. calls only at 25 µM. shares compounds with Neddyl block. AID 652217; in the data active = inhibition above about 40%;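 also: neddylation substrate is the cullin 1 ring ligase complex with SKP2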
Numbers stand for hits; 0 = inactive; - = no result given; + = active, no number. Sampled rows, rich in hits. Any-hit rate of the full collection: about 1.8%.

SMILES	GRK2 aptamer HTS	Neddyl block	HDAC3 inhib	Cardio protect	others
CN(C)/C=C(\C#N)c1nc2ccccc2[nH]1	0	0	0	0
O=C1NC[C@@H](CCCCN2C[C@H](Cc3ccc(O)cc3)N(CC3CCCCC3)C(=O)C2=O)N(CCC2CCCCC2)C1=O	-	0	-	-
N#C/C(=C\Nc1ccccc1SC(F)(F)F)c1nc(-c2ccccc2)cs1	48.0	0	0	0	GRK2 inh confirm=0;FAM quench CP1=0
CCC(O)(Cc1ccccn1)Cc1ccccn1	-	0	-	0
COC(=O)c1cc2c(ccn2-c2ccc(F)cc2)n1CC(=O)OC(C)C	0	42.7	0	0	Neddyl inh conf=0
Cc1cc(C)n(-c2nc3ccccc3s2)n1	0	0	0	0
COc1c2c(cc3oc(CO[C@@H]4O[C@H](CO)[C@@H](O)[C@H](O)[C@H]4O)cc(=O)c13)O[C@H](C(C)(C)O)C2	0	34.8	0	0	Neddyl inh conf=0
O=C(O)c1ccc(N2C(=O)c3cccc4c(C(=O)O)ccc(c34)C2=O)cc1	70.0	0	0	0	GRK2 inh confirm=0;FAM quench CP1=0
CCN(CC)C1CCN(C(=O)c2ccc3nc(Cc4ccc(OC)cc4)oc3c2)C1 (stereo unspecified)	-	0	-	0
CCOC(=O)c1c(CSC(=N)N)n(-c2ccc(Br)cc2)c2cc(Br)c(OC(C)=O)cc12	-	0	-	0
CCOc1ccc(CC(=O)Nc2ccc(S(=O)(=O)N3CCCC3)cc2)cc1	0	0	0	0
CSC(=NC#N)N1CCN(c2cccc(Cl)c2)CC1	0	0	0	0
COc1cccc(Oc2ccc(N/C=C/C(=O)C(C)(C)C)cc2)c1	88.0	0	0	0	GRK2 inh confirm=0;FAM quench CP1=0
NC(=O)C1CCN(CC(=O)N2c3ccccc3CCc3ccccc32)CC1	0	0	0	0	GRK2 inh confirm=0;FAM quench CP1=0
COc1ccc(NC(=S)NNc2ccc(S(=O)(=O)Nc3ccccc3C(=O)O)cc2[N+](=O)[O-])cc1	48.0	0	0	0	GRK2 inh confirm=0;FAM quench CP1=0
CCC(=O)Nc1ccc(C(=O)COC(=O)Cc2ccsc2)cc1	48.0	0	0	0	GRK2 inh confirm=0;FAM quench CP1=0
Nc1nc(N(Cc2ccccc2)Cc2ccccc2)nc(C(F)(F)F)n1	43.0	0	0	0	GRK2 CP2=0;FAM quench CP2=0
COc1ccc(OC)c(C2C(C#N)=C(N)Oc3cc(N)ccc32)c1 (stereo unspecified)	0	0	0	0
O=C(CN1CCN(S(=O)(=O)c2ccc(Br)cc2)CC1)c1ccc(O)c(O)c1	0	0	0	70.8
Nc1nc(N)nc(-c2cc(Cl)ccc2Cl)n1	0	0	0	0
O=C(Cn1cnc2c(OCc3ccccc3)ncnc21)NCc1ccccn1	0	0	-	0
C=CCN1CCc2cc(O)c(O)cc2C(c2ccccc2)C1 (stereo unspecified)	0	0	0	0
CCOC(=O)C1CCCCN1Cc1ccc(F)cc1 (stereo unspecified)	75.0	0	0	0	GRK2 inh confirm=0;FAM quench CP1=0
O=C1c2cccc3cccc(c23)C(=O)N1Cc1cccnc1	0	0	0	0
CCN(C(=O)CSc1nnc(NC2CCCCC2)s1)C1CCS(=O)(=O)C1 (stereo unspecified)	0	0	0	0
SMILES	GRK2 aptamer HTS	Neddyl block	HDAC3 inhib	Cardio protect	others
CN(C)S(=O)(=O)c1cccc(NC(=O)CCCc2nc3ccccc3c(=O)[nH]2)c1	0	0	-	0
CC(C)c1cc(C(=O)NC2CCCc3c2cnn3-c2ccccc2F)no1 (stereo unspecified)	69.0	0	0	0	GRK2 inh confirm=0;FAM quench CP1=0
COc1ccc(NC(=O)C(c2ccncc2)n2c(=O)c(-c3ccccc3)nc3ccccc32)cc1 (stereo unspecified)	-	51	-	-	Neddyl inh conf=0
O=C(C1COc2ccccc2O1)N1CCN(c2nc3c(F)cc(F)cc3s2)CC1 (stereo unspecified)	0	0	0	0
COCCNc1nc2ccccc2n1CC(=O)c1ccc(OC)c(OC)c1	0	0	0	0
CC1(C)Cc2c(c(-c3ccco3)nc3sc4c(NCCN5CCOCC5)ncnc4c23)CO1	0	51.3	0	0	Neddyl inh conf=0
Cc1[nH]c2ccccc2c1/C=N/NC(=O)CNC(=O)c1cccs1	0	0	0	0
O=C(CSc1cn(CCNC(=O)c2cccs2)c2ccccc12)NC1CCCCC1	0	0	0	0	GRK2 CP2=0;FAM quench CP2=0
O=C(NCc1ccccc1)c1cccc(NC(=O)c2ccccc2)c1	-	0	-	0	GRK2 inh confirm=0;FAM quench CP1=0
Cn1ccc2c(-c3cncc4ccccc34)cc3c(c21)C1CCC3O1 (stereo unspecified)	-	45.9	-	0	Neddyl inh conf=+
CN(C)CCCNc1ncnc2oc(-c3ccccc3)c(-c3ccccc3)c12	0	42	0	0	Neddyl inh conf=0
